The record followed here is PubChem BioAssay (Tox21).

Molecules are shown by their SMILES. Records with an inconclusive call do not appear. A number with no mark means an inactive call. Active and inactive are the calls of the source. Calls come from the whole dose curve; as a rule, active = well fitted cell-killing curve with a large enough effect in the repeat runs; inconclusive = weak or mixed curves, or effect the other way; inactive = no such curve, though single readings can be large or run the other way.
% is set by controls: 0 for no effect and ±100 for the full control effect; potency is the fitted concentration of half-maximal effect.

The assay in a line: qHTS assay to identify small molecule agonists of the vitamin D receptor (VDR) signaling pathway - cell viability counter screen (AID 743224). Note: nearly all actives have a fitted effect of over 50% in size. The note with it: VDR-bla HEK293T viability, CellTiter-Glo luminescence, 16 h; series mostly up to 62.6 µM; activity change, negative = cytotoxicity: at the top concentration. An excerpt:
U.S. Tox21 Program National Center for Advancing Translational Sciences [NCATS] NIH Chemical Genomics Center [NCGC] U.S. Environmental Protection Agency [EPA] National Institutes of Environmental Health Sciences [NIEHS] National Toxicology Program [NTP] U.S. Food and Drug Administration [FDA] Tox21 Assay Overview: The vitamin D receptor (VDR), a member of nuclear hormone receptor superfamily, plays a critical role in calcium homeostasis and bone metabolism. It is also involved in cell differentiation and growth, and thrombogenicity. […] The cytotoxicity of the Tox21 compound library against the VDR-bla cell line was tested in parallel by measuring the cell viability using CellTiter-Glo assay (Promega, Madison, WI) in the same wells.
Tox21 Assay Protocol Summary: VDR-bla cells were dispensed at 2,000 cells/6 uL/well into black wall/clear-bottom 1536-well plates using a Multidrop Combi (Thermo Fisher Scientific, Waltham, MA) dispenser. After the assay plates were incubated at a 37C and 5% CO2 for 4 h, 23 nL of compounds dissolved in DMSO, positive controls or DMSO only was transferred to the assay plate by a Pintool station (Kalypsys, San Diego, CA). The plates were incubated at 37C and 5% CO2 for 16 h. After 1 uL of LiveBLAzerTM B/G FRET substrate was added using a Bioraptr Flying Reagent Dispenser (FRD) workstation (Beckman Coulter, Indianapolis, IN, USA), the plates were incubated at room temperature for 2 h, and fluorescence intensity was measured by an Envision plate reader (PerkinElmer, Shelton, CT). For cell viability readout that measures cytotoxicity, 3 ul/well of CellTiter-Glo reagent was added into the assay plates using a FRD. After 30 min incubation at room temperature, the luminescence intensity in the plates was measured using a ViewLux (PerkinElmer) plate reader.
`O=[N+]([O-])c1ccc2[nH]ncc2c1`: the “activity change, negative = cytotoxicity” value was -10.2%.
As to `CC(C)(C)OCC1CO1` (stereo not given), the “activity change, negative = cytotoxicity” value was 4.29% [at 81.1 µM].
On the same count and under the same terms, under `Cc1ccc(C(=O)Oc2ccc(C(O)CNC(C)(C)C)cc2OC(=O)c2ccc(C)cc2)cc1` (stereo not given) stands -3.49%; under `Cc1cc(C(=O)O)ccc1[N+](=O)[O-]`, -4.86%; under `Nc1ccc(S(=O)(=O)Nc2ccccc2)cc1`, 0.964%.
The same measure, in the same setting: the figure for `OCCNCc1ccccc1` is 0.446%.
As to `CN1C[C@H]2c3ccccc3Oc3ccc(Cl)cc3[C@@H]2C1`, the “activity change, negative = cytotoxicity” value is -13.2%.
In the case of `O=S(=O)(Oc1ccc(Cl)cc1)c1ccccc1`, the “activity change, negative = cytotoxicity” value is 0.945%.
Still for that read-out and setting: under `CC/C=C\CCOC(=O)CC` stands 10.4%; under `O=C1C(O)=C(O)C(=O)C(O)=C1O`, 0.484%.
Consider `COc1cc(C(=O)OCCCN2CCCN(CCCOC(=O)c3cc(OC)c(OC)c(OC)c3)CC2)cc(OC)c1OC`, for which the “activity change, negative = cytotoxicity” value is -10%.
As to `O=C(O)C(S)C(S)C(=O)O` (stereo not given), the “activity change, negative = cytotoxicity” value was 0.642%.
The same measure, in the same setting: under `NC(N)=NCCC[C@H](N)C(=O)O` stands -0.114% [at 5.95 µM]; under `O=C(CS)Nc1ccccc1`, -4.29%.
As to `CN1CCC(N(Cc2cccs2)c2ccccc2)CC1`, the Potency is 33.5 µM (active).
For the compound `COc1cc2nc(Cl)nc(N)c2cc1OC`, the “activity change, negative = cytotoxicity” value was 29.6%.
Consider `CC(C)=CCC/C(C)=C/CC/C(C)=C/CO`, for which the Potency was 49 µM (active).
With `CC1=CC=C(C(C)C)CC1`, the “activity change, negative = cytotoxicity” value was 13.8%.
Still for that read-out and setting: under `COc1ccc(C)cc1[N+](=O)[O-]` stands 13.5% [at 81.1 µM]; under `CO[C@@H]1[C@H](OC(=O)/C=C/C=C/C=C/C=C/C(=O)O)CC[C@]2(CO2)[C@H]1[C@@]1(C)O[C@@H]1CC=C(C)C`, -2.49%.
For `OC(C#CCN1CCCC1)(c1ccccc1)c1ccccc1`, the “activity change, negative = cytotoxicity” value is 1.49%.
The same measure, in the same setting: under `CCCCCCCCCOS(=O)(=O)O` stands 4.62%.
On the same count and under the same terms, under `ClCCOCCOCCCl` stands 11.6%; under `CC(C)(O)c1ccc(CNC(=O)c2cccnc2Oc2ccc(F)cc2)cc1`, -0.156%.
Regarding `O=C(O)CNCC(=O)O`, the activity change, negative = cytotoxicity was -6.84% [at 5.95 µM].
In the case of `C=CC(=O)OCCOc1ccccc1`, the “activity change, negative = cytotoxicity” value was -2.59%.
On to `O=P(O)(OCc1ccccc1)OCc1ccccc1`, for which the “activity change, negative = cytotoxicity” value is 0.807%.
As to `CCOc1ccc(N)c([N+](=O)[O-])c1`, the “activity change, negative = cytotoxicity” value is -20.1%.
In the case of `O=C(OCCCCCCOC(=O)c1ccccc1)c1ccccc1`, the Potency was 43.6 µM (active).
Regarding `CN(C)CCN(Cc1ccsc1)c1ccccn1`, the “activity change, negative = cytotoxicity” value is 0.665%.
On the same count and under the same terms, the figure for `Brc1c2ccccc2c(Br)c2ccccc12` is 13.8% [at 5.95 µM]; for `O=C1CCC(=O)O1` it is 18.6% [at 81.1 µM].
`CC(=O)c1ccc2c(c1)N(CCCN(C)C)c1ccccc1S2`: the “activity change, negative = cytotoxicity” value was -3.61%.
`CCOC(=O)NCCOc1ccc(Oc2ccccc2)cc1`: the “activity change, negative = cytotoxicity” value is -13.4%.
Take `NCc1ccccc1Sc1ccccc1CO`: the “activity change, negative = cytotoxicity” value was -2.41%.
The same measure, in the same setting: under `C#Cc1cccc(Nc2ncnc3cc(OCCOC)c(OCCOC)cc23)c1` stands -0.769%; under `CCCCCCCCO[C@@H]1O[C@H](CO)[C@@H](O)[C@H](O)[C@H]1O`, 11%; under `CCc1cc(C2=C(C(=O)O)N(c3ccccc3C(F)(F)F)S(=O)(=O)c3ccccc32)cc2c1OCO2`, -2.37%.
For `O=C(NCC1CN(c2ccc(N3CCOCC3=O)cc2)C(=O)O1)c1ccc(Cl)s1` (stereo not given), the “activity change, negative = cytotoxicity” value is -17.4%.
In the case of `CCCOC(C(=O)OC1CCN(C)CC1)(c1ccccc1)c1ccccc1`, the “activity change, negative = cytotoxicity” value was -23.5%.
